Assay results reported in PubChem BioAssay AID1159580 (chemical genetic matrix, 2015).
Among all 5,500 compounds or so, about 2,000 (36%) were called active. About 18% were inconclusive and are not listed. Cut-off read from the data, not from the text of the source: active = normalized growth mostly below about 0.91 (no sharp cut-off); inconclusive = no clear call, values can overlap the other calls; inactive = mostly above about 0.92. Some of the results follow.

Assay: chemical genetic growth profiling, strain panel (AID 1159580);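 note: tested at 20 µM; growth read once vehicle control cultures reached saturation at 30 °C; 1 = growth at the plate median or of vehicle wells; lower values mean less growth of the strain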
Conditions: S. cerevisiae deletion strains, growth OD

Measured: normalized growth

O=C(/C=C/c1ccccc1)O[C@H]1C[C@@H](O)[C@]2(O)C=CO[C@@H](O[C@@H]3O[C@H](CO)[C@@H](O)[C@H](O)[C@H]3O)[C@H]12
inactive: locus YAL021C, strain ccr4, stronger effect = lower value 0.996 | locus YAL026C, strain drs2, stronger effect = lower value 1.03 | locus YAL030W, strain snc1, stronger effect = lower value 1.03 | locus YBL061C, strain skt5, stronger effect = lower value 1.02 | locus YBR009C, strain hhf1, stronger effect = lower value 1.05 | locus YBR023C, strain chs3, stronger effect = lower value 1.02 | locus YBR171W, strain sec66, stronger effect = lower value 1.03 | locus YBR231C, strain swc5, stronger effect = lower value 1.03 | locus YBR279W, strain paf1, stronger effect = lower value 1.02 | locus YCL011C, strain gbp2, stronger effect = lower value 1.02 | locus YCL016C, strain dcc1, stronger effect = lower value 1.03 | locus YCL061C, strain MRC1, stronger effect = lower value 1.02 | locus YCL069W, strain vba3, stronger effect = lower value 1.03 | locus YCR088W, strain abp1, stronger effect = lower value 1.02 | locus YDL005C, strain med2, stronger effect = lower value 1.02 | locus YDL040C, strain nat1, stronger effect = lower value 1.03 | locus YDR001C, strain nth1, stronger effect = lower value 1.02 | locus YDR069C, strain doa4, stronger effect = lower value 1.03 | locus YDR137W, strain rgp1, stronger effect = lower value 1.03 | locus YDR159W, strain sac3, stronger effect = lower value 1.05 | locus YDR195W, strain ref2 1.01 | locus YDR297W, strain sur2, stronger effect = lower value 1.02 | locus YDR334W, strain swr1, stronger effect = lower value 1.03 | locus YDR335W, strain msn5, stronger effect = lower value 1.02 | locus YDR392W, strain spt3, stronger effect = lower value 0.927 | locus YEL003W, strain gim4, stronger effect = lower value 1.03 | locus YEL037C, strain rad23, stronger effect = lower value 1.02 | locus YEL061C, strain CIN8 (second series), stronger effect = lower value 1.01 | locus YER015W, strain faa2, stronger effect = lower value 1.02 | locus YER016W, strain bim1, stronger effect = lower value 1.03 | locus YER111C, strain swi4, stronger effect = lower value 1.03 | locus YER155C, strain BEM2 (second series), stronger effect = lower value 1.04 | locus YFR010W, strain ubp6, stronger effect = lower value 1.03 | locus YGL167C, strain pmr1, stronger effect = lower value 1.02 | locus YGL173C, strain kem1, stronger effect = lower value 1.03 | locus YGL227W, strain vid30, stronger effect = lower value 1.03 | locus YGL240W, strain doc1, stronger effect = lower value 1.04 | locus YGL253W, strain hxk2, stronger effect = lower value 1.03 | locus YHR013C, strain ard1, stronger effect = lower value 0.995 | locus YHR027C, strain rpn1, stronger effect = lower value 1.03 | locus YHR030C, strain SLT2, stronger effect = lower value 0.902 | locus YHR079C, strain IRE1, stronger effect = lower value 0.939 | locus YHR142W, strain chs7, stronger effect = lower value 0.998 | locus YJL092W, strain hpr5, stronger effect = lower value 1.02 | locus YJL095W, strain BCK1 (second series), stronger effect = lower value 1.03 | locus YJL095W, strain BCK1, stronger effect = lower value 0.928 | locus YJL115W, strain asf1, stronger effect = lower value 1.03 | locus YJL129C, strain trk1, stronger effect = lower value 1.01 | locus YJL154C, strain vps35, stronger effect = lower value 1.02 | locus YJL164C, strain tpk1, stronger effect = lower value 1.01 | locus YJL166W, strain qcr8, stronger effect = lower value 1.03 | locus YJL187C, strain SWE1, stronger effect = lower value 1.02 | locus YJR066W, strain TOR1, stronger effect = lower value 0.92 | locus YKL160W, strain elf1, stronger effect = lower value 0.989 | locus YKR026C, strain gcn3, stronger effect = lower value 1.03 | locus YKR091W, strain srl3, stronger effect = lower value 1.02 | locus YLL001W, strain dnm1, stronger effect = lower value 1.02 | locus YLL026W, stronger effect = lower value 1.02 | locus YLL041C, strain sdh2, stronger effect = lower value 1.02 | locus YLR027C, strain aat2, stronger effect = lower value 1.02 | locus YLR113W, strain HOG1, stronger effect = lower value 0.878 | locus YLR221C, strain rsa3, stronger effect = lower value 1 | locus YLR258W, strain gsy2, stronger effect = lower value 1.05 | locus YLR262C, strain YPT6 (second series), stronger effect = lower value 1.04 | locus YLR320W, strain mms22, stronger effect = lower value 1.02 | locus YLR342W, strain FKS1, stronger effect = lower value 1.02 | locus YLR357W, strain rsc2, stronger effect = lower value 1.02 | locus YLR370C, strain arc18, stronger effect = lower value 1.02 | locus YLR384C, strain iki3, stronger effect = lower value 1.03 | locus YML120C, strain ndi1, stronger effect = lower value 0.999 | locus YMR058W, strain fet3, stronger effect = lower value 1.02 | locus YMR125W, strain sto1, stronger effect = lower value 1.03 | locus YMR129W, stronger effect = lower value 1.02 | locus YMR205C, strain PFK2, stronger effect = lower value 1.06 | locus YMR231W, strain pep5, stronger effect = lower value 1.03 | locus YNL071W, strain lat1, stronger effect = lower value 1.02 | locus YNL183C, strain NPR1, stronger effect = lower value 0.951 | locus YNL209W, strain ssb2, stronger effect = lower value 1.02 | locus YNL248C, strain rpa49, stronger effect = lower value 0.992 | locus YNL322C, strain KRE1 (second series), stronger effect = lower value 1.03 | locus YNR049C, strain mso1, stronger effect = lower value 1.03 | locus YOR001W, strain rrp6, stronger effect = lower value 1 | locus YOR070C, strain gyp1, stronger effect = lower value 1.03 | locus YOR080W, strain dia2, stronger effect = lower value 1.03 | locus YOR083W, strain WHI5, stronger effect = lower value 0.986 | locus YOR106W, strain vam3, stronger effect = lower value 1.01 | locus YOR231W, strain MKK1, stronger effect = lower value 0.938 | locus YOR265W, strain rbl2, stronger effect = lower value 1.02 | locus YOR270C, strain vph1, stronger effect = lower value 1.03 | locus YOR290C, strain snf2, stronger effect = lower value 0.969 | locus YPL051W, strain arl3, stronger effect = lower value 1.01 | locus YPL078C, strain atp4, stronger effect = lower value 0.996 | locus YPL106C, strain sse1, stronger effect = lower value 1.04 | locus YPL240C, strain hsp82, stronger effect = lower value 1.02 | locus YPL256C, strain CLN2, stronger effect = lower value 0.943
